Measurements from PubChem BioAssay.
The source made the active and inactive calls.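 How the source made its calls, unless noted: active means fluorescence slope higher than the sample average by over 3 SD (cut at about -0.22 in these data, passing the limit was not always enough); inactive means the rest.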

Columns and labels:
[1] = inhibitors of TNFa-induced NFkB p65 translocation, primary screen, imaging, HUVEC, MLSMR starter and 10KST1 sets (AID 438;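 active means inhibition above 20% together with a positive visual image hit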;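 further: compound added about 3h40 before a 20 min TNFalpha stimulation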;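 on inhibition: signal is the nuclear over cytoplasmic p65 intensity ratio per well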); conditions: HUVEC TNFa-induced p65 nuclear translocation; cell count: measured here: nuclei count (cytotoxicity indicator), at 2.08 µM unless noted; inhibition: at 2 µM, stronger effect = higher value unless noted
[2] = endothelial E-selectin expression blockers – imaging, HUVEC, immunofluorescence, MLSMR starter and 10KST1 sets, primary screen (AID 487;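 active means visually confirmed hit in the image check and inhibition above 20%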;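 on inhibition: signal is fraction of cell area covered by stained E-selectin grains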;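 on nuclei count: 100% = median nuclei count of all wells on the same plate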); conditions: HUVEC TNFalpha-induced E-selectin immunofluorescence imaging, at 2 µM; inhibition: stronger effect = higher value; nuclei count: measured here: cell number, toxicity
[3] = Primary imaging screen for DUSP6 inhibitors that restore phospho-Erk in transfected HeLa cells, chemical complementation (AID 609;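 active means compounds giving at least 50% inhibition in the cell-based MKP-3 phosphatase rescue imaging test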;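 on inhibition: phospho-Erk level distribution per well compared with pooled transfected vehicle control wells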); conditions: HeLa MKP-3 transfected, phospho-Erk imaging KS statistic, at 10 µM
[4] = molecular target: Dual specificity protein phosphatase 6 (Homo sapiens) (UniProt Q16828); assay: as above; conditions: HeLa MKP-3 transfected, phospho-Erk imaging KS statistic, at 10 µM, stronger effect = higher value
[5] = molecular target: Voltage-gated potassium channel subunit beta-2 (Rattus norvegicus) (UniProt P62483); assay: inhibitors of rat Kvbeta2 reductase activity – biochemical, NADPH fluorescence, primary screen (AID 622); conditions: recombinant KvBeta, 4-cyanobenzaldehyde reduction, at 10 µM, stronger effect = higher value;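 further: slope of raw intensity against log time taken from 70 to 1610 s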
[6] = molecular target: Voltage-gated potassium channel subunit beta-2 (Rattus norvegicus) (UniProt P62483); assay: enhancers of rat Kvbeta2 NADPH turnover – biochemical, NADPH fluorescence, primary screen (AID 623;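 active means NADPH fluorescence slope more negative than the mean of all samples by about 3 SD, 99.7% confidence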;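 further: fluorescence intensity change per second fitted from 20 to 320 s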); conditions: Recombinant KvBeta, NADPH fluorescence decrease slope, 10 min; at 10 µM; stronger effect = lower value
[7] = molecular target: Muscarinic acetylcholine receptor M4 (Homo sapiens) (UniProt P08173); assay: M4-linked GIRK flux change, two-sided – cell-based, HEK293 M4/GIRK, thallium flux, BTC-AM, M4 allosteric agonist project, primary screen (AID 625;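 active means fluorescence slope after compound addition differing from the mean of all tested samples at 99.7% confidence, mostly higher but some lower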;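 further: thallium influx through GIRK channels coupled to M4 in HEK293 cells with BTC-AM dye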); conditions: at 10 µM, actives lie on both sides
[8] = inhibitors of larval lipid processing in zebrafish, primary screen, whole organism, PED6 fluorescence, gall bladder and intestine (AID 686;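 active means a full or partial loss of lipid-probe fluorescence in the fish gall bladder, intestine or both, judged by eye; inactive means no fluorescence loss, or compound toxic to the fish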;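 further: larvae 5 to 7 days old with five fish per well; signal comes from phospholipase A2 cleavage of quenched PED6 carried via bile; overnight exposure to compound and PED6 before scoring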); conditions: Zebrafish larvae PED6 lipid processing, fluorescence scoring
[9] = loss of swimming-algae plug formation – whole organism, Chlamydomonas reinhardtii, WT vs cilia-less mutant, absorbance, 96-well, primary screen (AID 463189;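 active means inhibition at or above 50% relative to wild type and mutant plate controls; inactive means inhibition below 50%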;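 further: 0% = wild type cc124 cells in DMSO and 100% = ciliumless bld1 mutant cells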); conditions: Chlamydomonas reinhardtii gravitaxis, OD600 absorbance, 2 days; at 10 µM; stronger effect = higher value
[10] = reduction of polyQ htt aggregates in cells – imaging, exon1htt(103Q)mCFP cells, high-content imaging, primary screen (AID 483;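 active means visual image review flags a hit and inhibition of aggregation exceeds 20%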;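 further: compound exposure lasted 3 days before fixation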;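 on nuclei count: percent of the per-plate median nuclei count of sample wells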); conditions: exon1htt(103Q)mCFP cell line, aggregate imaging, at 2 µM; inhibition of aggregation: stronger effect = higher value; nuclei count: measured here: cell count, toxicity
[11] = molecular target: Alpha-2C adrenergic receptor (Homo sapiens) (UniProt P18825); assay: compounds altering alpha2C-coupled GIRK flux – cell-based, HEK293 alpha2C/GIRK1/2, thallium flux, primary screen (AID 624;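 active means fluorescence slope after compound addition differing from the mean of all screened samples at 99.7% confidence, in either direction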;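 further: slope of fluorescence ratio to pre-addition baseline per second over 15 to 24 s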); conditions: thallium flux BTC fluorescence, at 10 µM, actives lie on both sides
[12] = blockers of RIG-like receptor reporter activation – cell-based, Sendai virus stimulus, luciferase, 10K MLSCN set, TLR/RLR signaling modifier project, primary screen (AID 602276;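 active means inhibition at or above 50% at 10 µM; inactive means inhibition below 50%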;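 further: firefly luciferase from ISG56 promoter only with Renilla not read in this screen; 0% = Sendai virus plus DMSO and 100% = medium plus DMSO without virus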); conditions: HEK293 RL24 IRF3 luciferase reporter, at 10 µM, stronger effect = higher value
[13] = TLR3 IRF3 reporter activation blockers – cell-based, poly I:C stimulus, luciferase, 10K MLSCN set, primary screen (AID 602277;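 active means inhibition of the reporter signal at or above 50%; inactive means inhibition below 50%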); conditions: HEK293-TLR3 RL24 IRF3 luciferase reporter, at 10 µM, stronger effect = higher value
[14] = measured here: cell density z-score
[15] = measured here: nuclear c-Myc green intensity z-score
[16] = measured here: nuclear pErk red intensity z-score, stronger effect = higher value

Voltage-gated potassium channel subunit beta-2 (Rattus norvegicus), sequence (P62483 whole entry, looked up): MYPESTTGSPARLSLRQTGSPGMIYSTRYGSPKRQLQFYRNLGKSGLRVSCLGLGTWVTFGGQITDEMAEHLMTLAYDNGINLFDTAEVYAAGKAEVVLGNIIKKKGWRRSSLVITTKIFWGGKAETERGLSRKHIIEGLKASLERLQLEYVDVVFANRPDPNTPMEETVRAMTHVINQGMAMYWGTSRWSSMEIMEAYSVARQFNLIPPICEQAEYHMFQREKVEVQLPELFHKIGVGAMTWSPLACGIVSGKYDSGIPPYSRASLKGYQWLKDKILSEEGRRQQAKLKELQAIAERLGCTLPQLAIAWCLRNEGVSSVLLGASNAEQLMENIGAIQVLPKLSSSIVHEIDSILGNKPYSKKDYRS
Dual specificity protein phosphatase 6 (Homo sapiens), sequence (Q16828 whole entry, looked up): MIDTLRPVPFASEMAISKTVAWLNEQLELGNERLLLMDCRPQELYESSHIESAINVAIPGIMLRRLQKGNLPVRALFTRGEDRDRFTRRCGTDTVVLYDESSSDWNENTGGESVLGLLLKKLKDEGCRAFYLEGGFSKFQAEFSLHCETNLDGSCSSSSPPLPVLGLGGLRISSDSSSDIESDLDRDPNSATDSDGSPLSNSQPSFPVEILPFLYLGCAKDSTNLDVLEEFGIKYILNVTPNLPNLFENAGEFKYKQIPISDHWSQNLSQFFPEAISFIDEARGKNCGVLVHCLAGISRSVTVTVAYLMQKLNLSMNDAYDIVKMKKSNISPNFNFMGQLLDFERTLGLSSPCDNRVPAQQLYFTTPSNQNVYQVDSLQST
Alpha-2C adrenergic receptor (Homo sapiens), sequence (P18825 whole entry, looked up): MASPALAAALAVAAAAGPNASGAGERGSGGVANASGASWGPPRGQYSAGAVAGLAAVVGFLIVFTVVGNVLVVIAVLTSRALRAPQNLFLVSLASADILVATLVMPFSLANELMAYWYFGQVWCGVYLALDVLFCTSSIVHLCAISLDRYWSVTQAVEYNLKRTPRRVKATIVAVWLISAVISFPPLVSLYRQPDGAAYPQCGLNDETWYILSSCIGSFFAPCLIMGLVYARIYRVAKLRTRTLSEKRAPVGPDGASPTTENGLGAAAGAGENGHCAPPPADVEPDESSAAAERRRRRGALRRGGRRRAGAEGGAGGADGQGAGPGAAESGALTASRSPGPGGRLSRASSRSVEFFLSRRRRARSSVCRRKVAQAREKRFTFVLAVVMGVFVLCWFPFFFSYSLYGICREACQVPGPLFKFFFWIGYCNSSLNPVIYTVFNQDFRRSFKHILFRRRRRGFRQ
Muscarinic acetylcholine receptor M4 (Homo sapiens), sequence (P08173 whole entry, looked up): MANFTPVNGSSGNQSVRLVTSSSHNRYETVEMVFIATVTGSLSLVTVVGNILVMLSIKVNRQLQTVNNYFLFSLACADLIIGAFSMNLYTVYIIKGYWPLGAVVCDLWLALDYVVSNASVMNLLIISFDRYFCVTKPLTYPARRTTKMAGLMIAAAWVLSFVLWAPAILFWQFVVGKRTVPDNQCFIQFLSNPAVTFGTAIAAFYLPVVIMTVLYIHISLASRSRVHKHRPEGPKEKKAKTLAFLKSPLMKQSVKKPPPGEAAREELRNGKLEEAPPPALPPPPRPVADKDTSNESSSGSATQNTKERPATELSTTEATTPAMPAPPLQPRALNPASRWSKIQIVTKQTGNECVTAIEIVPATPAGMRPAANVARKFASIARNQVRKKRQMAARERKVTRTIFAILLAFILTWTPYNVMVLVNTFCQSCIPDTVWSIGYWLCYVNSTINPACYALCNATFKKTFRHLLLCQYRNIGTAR

Compound	cell count [1]	inhibition [1]	inhibition [2]	nuclei count [2] [%]	z-score [3, 14]	z-score [3, 15]	z-score [3, 16]	inhibition [4]	fluorescence slope [5]	NADPH fluorescence slope [6]	fluorescence slope [7]	outcome [8]	inhibition [9]	inhibition of aggregation [10]	nuclei count [10] [%]	slope [11]	inhibition [12]	inhibition [13]
Nc1c(C(=O)NCc2ccco2)c2nc3ccccc3nc2n1CCN1CCCCC1	676	18.1% (inactive)	50.8% (inactive)	138	-0.477	2.3	-0.0288	-6.06% (inactive)	-0.0963 (inactive)	-2.8e-05 (inactive)	0.00537 (inactive)	inactive	131% (active)					
CCCCNC(=O)Nc1ccc(C(O)(C(=O)OCC)C(F)(F)F)cc1 (centres undefined)	688	-5.9% (inactive)	-16.7% (inactive)	173	-0.832	-1.24	1.19	3.49% (inactive)	-0.432 (inactive)	-4.2e-05 (inactive)	0.00537 (inactive)	inactive	5.22% (inactive)					
COc1ccc(C2SCC(=O)Nc3c2c(=O)[nH]n3C2CCCCC2)cc1 (centres undefined)	380	-8.8% (inactive)	-197% (inactive)	138	0.845	-1.45	-0.612	14% (inactive)	-0.479 (inactive)	-0.000101 (inactive)	0.00663 (inactive)	inactive	6.02% (inactive)					
Cc1ccc(CC2C(=O)N(C)C(=O)N(C)C2=O)s1	451	2.6% (inactive)	40.2% (inactive)	101					-0.471 (inactive)	-4.3e-05 (inactive)				2% (inactive)	109	0.00411 (inactive)	1.08% (inactive)	25% (inactive)
CCc1nc(N2CCNCC2)c(C#N)c2c1CSC(C)(C)C2	652	3% (inactive)	-79.8% (inactive)	159	-1.09	-0.257	0.497	1.12% (inactive)	-0.474 (inactive)	-1.6e-05 (inactive)	0.00552 (inactive)	inactive	15% (inactive)					
OC(c1ccc(F)cc1)C(c1ccccc1)N1CCOCC1 (centres undefined)	679	2.9% (inactive)	8% (inactive)	153	-0.0994	1.62	0.344	-13.3% (inactive)	-0.427 (inactive)	-3.5e-05 (inactive)	0.00525 (inactive)	inactive	-7.5% (inactive)					
CCCNS(=O)(=O)c1ccc(OCC(=O)N2CCN(Cc3ccccc3)CC2)cc1	296	-7.1% (inactive)	-3.1% (inactive)	110					-0.476 (inactive)	-7e-05 (inactive)				-5% (inactive)	115	0.00533 (inactive)	-3.33% (inactive)	-4.45% (inactive)
CC1(C)NCCN2C(=O)CSC21 (centres undefined)	652	-12.6% (inactive)	-216% (inactive)	158	0.771	0.411	0.0731	4.72% (inactive)	-0.493 (inactive)	-5.8e-05 (inactive)	0.00571 (inactive)	inactive	9.56% (inactive)					
C=CCOC(=O)C1=C(C)OC(N)=C(C#N)[C@@]12C(=O)N(CC(N)=O)c1ccccc12	473	-1.4% (inactive)	-499% (inactive)	193	0.623	-0.273	0.824	2.71% (inactive)	-0.441 (inactive)	-5.7e-05 (inactive)	0.00506 (inactive)	inactive	1.7% (inactive)					
Nc1c(C(=O)NCc2ccco2)c2nc3ccccc3nc2n1Cc1ccc(F)cc1	678	12.5% (inactive)	-9% (inactive)	108	0.15	1.06	-0.878	-7.67% (inactive)	-0.236 (inactive)	-1e-05 (inactive)	0.00698 (inactive)	inactive	34.8% (inactive)					
Cn1c(O)c(C=NCCCNC2CCCCC2)c(=O)n(C)c1=O	420	1.2% (inactive)	-81.5% (inactive)	131	0.261	-0.315	-0.515	26.5% (inactive)	-0.469 (inactive)	-0.000127 (inactive)	0.00413 (inactive)	inactive	-2.14% (inactive)					
COC(=NC1CCCC1)C(O)c1c[nH]c2ccccc12 (centres undefined)	602	9.7% (inactive)	-22.4% (inactive)	79.7					-0.536 (inactive)	-2.7e-05 (inactive)				14% (inactive)	88.5	0.00519 (inactive)	5.75% (inactive)	32.2% (inactive)
OC1(c2ccc(F)cc2)CCNC1 (centres undefined)	391	-8% (inactive)	-146% (inactive)	147	-0.692	-1.09	1.31	1.48% (inactive)	-0.468 (inactive)	-0.000119 (inactive)	0.00482 (inactive)	inactive	16.5% (inactive)					
CCN1CCN(C(=O)COc2cc(=O)n(CC)c3ccccc23)CC1	357	0% (inactive)	-7.3% (inactive)	115					-0.386 (inactive)	-4.3e-05 (inactive)				-14.7% (inactive)	99.2	0.00614 (inactive)	3.27% (inactive)	36.3% (inactive)
